Results as given in PubChem BioAssay (NCATS).
Inconclusive results are not listed. Entries that show only a call come without a potency. Calls of active or inactive are those of the source. Calls follow the shape of the dose curve; as a rule, active = well fitted curve in the direction sought with a large enough effect in the repeat runs; inconclusive = weak or mixed curves; inactive = no such curve, though single readings can be large; an effect the other way counts as inactive or inconclusive.
Also: nearly all actives have a fitted effect of over 55% in size.
Potency is read from the fitted curve at half-maximal effect.

These compounds were tested against Cytochrome P450 2D6 (Homo sapiens) (UniProt P10635) (assay: Cytochrome P450 family 2 subfamily D member 6 (CYP2D6) small molecule antagonists: luciferase biochemical (cell-free) qHTS assay (AID 1645840)). Conditions: P450-Glo CYP2D6 enzyme, luciferin luminescence, 1 h; series mostly up to 57.4 µM.
Cytochrome P450 2D6 (Homo sapiens), sequence (P10635 whole entry, looked up): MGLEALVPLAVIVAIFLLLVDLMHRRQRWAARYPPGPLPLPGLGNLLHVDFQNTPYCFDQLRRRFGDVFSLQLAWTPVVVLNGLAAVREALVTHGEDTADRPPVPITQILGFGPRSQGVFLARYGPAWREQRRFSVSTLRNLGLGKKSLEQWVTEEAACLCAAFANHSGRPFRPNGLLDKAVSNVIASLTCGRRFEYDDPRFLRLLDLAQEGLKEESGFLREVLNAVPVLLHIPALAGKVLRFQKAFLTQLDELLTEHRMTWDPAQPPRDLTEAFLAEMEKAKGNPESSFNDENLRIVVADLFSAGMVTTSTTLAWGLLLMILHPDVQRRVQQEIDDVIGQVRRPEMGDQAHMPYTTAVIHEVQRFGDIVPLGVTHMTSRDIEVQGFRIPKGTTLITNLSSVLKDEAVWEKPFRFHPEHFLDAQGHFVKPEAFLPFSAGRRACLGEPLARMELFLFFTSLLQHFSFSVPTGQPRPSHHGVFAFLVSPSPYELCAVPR
How it was run: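 P450-Glo CYP2D6 system: proluciferin substrate converted by enzyme to luciferin, read by luminescence proportional to activity. Enzyme-substrate mix with compound 10 min at room temperature, then NADPH regeneration 1 h before detection reagent.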
For `CC(C)(C)c1ccc(CN2CCN(C(c3ccccc3)c3ccc(Cl)cc3)CC2)cc1` (configuration not stated), the Potency was “inactive”. For `Nc1nccs1`, the Potency was “inactive”. `C[C@H]1O[C@@H](O[C@H]2[C@@H](O)C[C@H](O[C@H]3[C@@H](O)C[C@H](O[C@H]4CC[C@@]5(C)[C@H](CC[C@@H]6[C@@H]5C[C@@H](O)[C@]5(C)[C@@H](C7=CC(=O)OC7)CC[C@]65O)C4)O[C@@H]3C)O[C@@H]2C)C[C@H](O)[C@@H]1O` was tested, and the Potency was “inactive”. `C=C1CC[C@H](O)CC1=C/C=C1\CCC[C@]2(C)[C@@H]([C@H](C)/C=C/[C@H](C)C(C)C)CC[C@@H]12` was tested, and the Potency was “inactive”. For `CC(=O)NCCCS(=O)(=O)O`, the Potency was “inactive”. For `NC(=O)OCC(O)COc1ccc(Cl)cc1` (configuration not stated), the Potency was “inactive”. In the case of `CCOC(=O)C1=C(COCCN)NC(C)=C(C(=O)OC)C1c1ccccc1Cl` (configuration not stated), the Potency is reported as 16.9 µM (active). For `CCCCCCOC(=O)c1cccnc1`, the Potency was 10.7 µM (active). In the case of `CCOc1ccc(S(=O)(=O)O)c2cccnc12`, the Potency is reported as “inactive”. `CCCCC(=O)O[C@H]1CC[C@H]2[C@@H]3CCc4cc(O)ccc4[C@H]3CC[C@]12C` was tested, and the Potency was “inactive”. `O=S(=O)(O)CCCS(=O)(=O)O` was tested, and the Potency was “inactive”. With `Nc1nc(=O)n([C@@H]2CS[C@H](CO)O2)cc1F` the Potency was “inactive”. For `O=C1CCC(=O)N1CO`, the Potency was “inactive”. `O=C(OC1C[C@@H]2CC3C[C@H](C1)N2CC3=O)c1c[nH]c2ccccc12` (some centres not stated) was tested, and the Potency was 6.74 µM (active). `C[C@]12CC[C@@H]3c4ccc(OC(=O)c5ccccc5)cc4CC[C@H]3[C@@H]1CC[C@@H]2O` was tested, and the Potency was “inactive”. In the case of `OCCOCCOCCO`, the Potency is reported as “inactive”. In the case of `CC[C@H]1OC(=O)[C@H](C)[C@@H](O[C@H]2C[C@@](C)(OC)[C@@H](O)[C@H](C)O2)[C@H](C)[C@@H](O[C@@H]2O[C@H](C)C[C@H](N(C)C)[C@H]2O)[C@](C)(O)C[C@@H](C)CN(C)[C@H](C)[C@@H](O)[C@]1(C)O`, the Potency is reported as “inactive”. `C/C=C/C=C/C(=O)O` was tested, and the Potency was “inactive”. `C=C1[C@H](CO)[C@@H](O)C[C@@H]1n1cnc2c(=O)[nH]c(N)nc21` was tested, and the Potency was “inactive”. With `CC1(O)CCC(C(C)(C)O)CC1` (configuration not stated) the Potency was “inactive”. `CCN(CC)C(=O)c1cccnc1` was tested, and the Potency was “inactive”.

These compounds were tested against Cytochrome P450 2C9 (Homo sapiens) (UniProt P11712) (assay: Cytochrome P450 family 2 subfamily C member 9 (CYP2C9) small molecule antagonists: luciferase biochemical (cell-free) qHTS assay (AID 1645842)). Conditions: P450-Glo CYP2C9 enzyme assay, luciferin luminescence; series mostly up to 57.4 µM.
Cytochrome P450 2C9 (Homo sapiens), sequence (P11712 whole entry, looked up): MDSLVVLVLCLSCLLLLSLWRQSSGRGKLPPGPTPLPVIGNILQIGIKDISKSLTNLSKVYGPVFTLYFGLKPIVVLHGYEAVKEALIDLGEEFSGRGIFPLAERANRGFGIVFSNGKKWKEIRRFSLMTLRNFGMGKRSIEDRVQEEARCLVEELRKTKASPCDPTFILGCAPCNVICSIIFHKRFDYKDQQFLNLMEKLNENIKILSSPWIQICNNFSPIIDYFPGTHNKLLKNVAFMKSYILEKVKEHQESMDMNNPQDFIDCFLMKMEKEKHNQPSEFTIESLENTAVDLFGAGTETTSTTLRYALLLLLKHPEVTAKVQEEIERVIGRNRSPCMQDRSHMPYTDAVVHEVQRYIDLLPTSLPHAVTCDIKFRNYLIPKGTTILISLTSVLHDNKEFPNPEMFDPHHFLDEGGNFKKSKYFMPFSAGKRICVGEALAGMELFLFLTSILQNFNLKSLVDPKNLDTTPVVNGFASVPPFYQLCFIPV
How it was run: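 P450-Glo CYP2C9 system: proluciferin substrate with enzyme in mix containing 0.4% BSA, 10 min at room temperature, then NADPH regeneration solution added and incubated 1 h at 37C. Detection reagent stopped reaction; luminescence read after 20 min as RLU.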
`CC(C)(C)c1ccc(CN2CCN(C(c3ccccc3)c3ccc(Cl)cc3)CC2)cc1` (configuration not stated) was tested, and the Potency was “inactive”. With `Nc1nccs1` the Potency was “inactive”. For `C[C@H]1O[C@@H](O[C@H]2[C@@H](O)C[C@H](O[C@H]3[C@@H](O)C[C@H](O[C@H]4CC[C@@]5(C)[C@H](CC[C@@H]6[C@@H]5C[C@@H](O)[C@]5(C)[C@@H](C7=CC(=O)OC7)CC[C@]65O)C4)O[C@@H]3C)O[C@@H]2C)C[C@H](O)[C@@H]1O`, the Potency was “inactive”. In the case of `C=C1CC[C@H](O)CC1=C/C=C1\CCC[C@]2(C)[C@@H]([C@H](C)/C=C/[C@H](C)C(C)C)CC[C@@H]12`, the Potency is reported as 16.9 µM (active). In the case of `Cc1cc(-c2ccc(N=Nc3c(S(=O)(=O)O)cc4cc(S(=O)(=O)O)cc(N)c4c3O)c(C)c2)ccc1N=Nc1c(S(=O)(=O)O)cc2cc(S(=O)(=O)O)cc(N)c2c1O`, the Potency is reported as 15.1 µM (active). For `C[C@H](NCCc1ccc(O)cc1)[C@H](O)c1ccc(O)cc1`, the Potency was “inactive”. With `COC(=O)C(CN)c1c[nH]c2ccc(OC)cc12` (configuration not stated) the Potency was “inactive”. With `CC(=O)NCCCS(=O)(=O)O` the Potency was “inactive”. With `NC(=O)OCC(O)COc1ccc(Cl)cc1` (configuration not stated) the Potency was “inactive”. With `CCOC(=O)C1=C(COCCN)NC(C)=C(C(=O)OC)C1c1ccccc1Cl` (configuration not stated) the Potency was 2.68 µM (active). For `CCCCCCOC(=O)c1cccnc1`, the Potency was 15.1 µM (active). For `O=C(O)c1cc(N=Nc2ccc(O)c(C(=O)O)c2)ccc1O`, the Potency was 10.7 µM (active). With `CCOc1ccc(S(=O)(=O)O)c2cccnc12` the Potency was “inactive”. In the case of `CCCCC(=O)O[C@H]1CC[C@H]2[C@@H]3CCc4cc(O)ccc4[C@H]3CC[C@]12C`, the Potency is reported as 19 µM (active). For `O=S(=O)(O)CCCS(=O)(=O)O`, the Potency was “inactive”. For `CC(C)=CCC/C(C)=C/CC/C(C)=C/CC/C(C)=C/CC1=C(C)C(=O)c2ccccc2C1=O`, the Potency was 8.49 µM (active). With `Nc1nc(=O)n([C@@H]2CS[C@H](CO)O2)cc1F` the Potency was “inactive”. For `O=C1CCC(=O)N1CO`, the Potency was “inactive”. In the case of `Cc1c(C)c2c(c(C)c1OC(=O)CCC(=O)O)CC[C@@](C)(CCC[C@H](C)CCC[C@H](C)CCCC(C)C)O2`, the Potency is reported as 21.3 µM (active). For `O=C(OC1C[C@@H]2CC3C[C@H](C1)N2CC3=O)c1c[nH]c2ccccc12` (some centres not stated), the Potency was 16.9 µM (active). With `Cn1c(O)c(N=NC(N)=S)c2ccccc21` the Potency was 9.52 µM (active).
